Source: PubChem BioAssay (NCATS)
Results filed as inconclusive are left out. Active and inactive are the calls of the source. The call rests on the fitted dose curve; in most records, active means well fitted curve in the direction sought with a large enough effect; inconclusive means small, poorly fitted or top-dose-only effect, or another doubt; inactive means no such curve, though single readings can be large; an effect the other way counts as inactive or inconclusive.

Columns and labels:
[1] = biological target: Cellular tumor antigen p53 (Homo sapiens) (UniProt P04637); assay: Primary qHTS for small molecule compounds that upregulate eGFP-tagged delta133p53alpha (in N-terminal) cells. (AID 2060322); details: NCI-H358 eGFP-delta133p53alpha fluorescence, 24 h; activation: hits give high values; further: nearly all actives have a fitted effect of over 75% in size; further: potency means the concentration at half of the fitted maximal effect;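 on activation: series mostly up to about 56 µM; 0% = DMSO vehicle and 100% = reference activator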
Cellular tumor antigen p53 (Homo sapiens), sequence (P04637 whole entry, looked up): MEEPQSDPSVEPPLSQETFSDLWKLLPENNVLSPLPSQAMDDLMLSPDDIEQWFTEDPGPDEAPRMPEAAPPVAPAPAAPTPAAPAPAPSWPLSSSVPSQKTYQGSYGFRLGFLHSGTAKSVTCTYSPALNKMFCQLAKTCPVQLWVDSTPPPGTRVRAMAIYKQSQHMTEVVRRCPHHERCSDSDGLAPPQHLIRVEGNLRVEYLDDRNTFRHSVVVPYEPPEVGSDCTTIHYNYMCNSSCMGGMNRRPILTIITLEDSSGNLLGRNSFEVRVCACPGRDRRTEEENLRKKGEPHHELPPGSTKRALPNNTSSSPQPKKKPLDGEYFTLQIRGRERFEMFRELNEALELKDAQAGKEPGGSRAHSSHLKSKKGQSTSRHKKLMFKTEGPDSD
Summary of the method: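 NCI-H358 cells pre-induced 24 h with 10 ng/ml doxycycline to express N-terminal eGFP-delta133p53alpha, then dosed 24 h at 37C without doxycycline; fixed, Hoechst-stained, GFP intensity by laser scanning cytometry, normalized to DMSO (0%) and 57.5 uM 5-azacytidine (100%).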

[2] = biological target: Aldehyde dehydrogenase, mitochondrial (Homo sapiens) (UniProt P05091); assay: qHTS for Inhibitors of the Aldehyde Dehydrogenase Family (ALDH2) Primary screen (AID 2061308);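 further: plate controls were vehicle for no effect and reference inhibitor for full effect; nearly all actives have a fitted effect of over 55% in size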
[3] = biological target: Retinaldehyde dehydrogenase 3 (Homo sapiens) (UniProt P47895); assay: qHTS for Inhibitors of the Aldehyde Dehydrogenase Family (ALDH1A3) Primary screen (AID 2061315);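 further: plate controls were DMSO vehicle for no effect and reference inhibitor for full effect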
[4] = BET inhibitor-based combinations targeting novel dependencies in MECOM-rearranged (r) AML: SET-2 cell line (AID 2202231); details: SET-2 AML cells viability, CellTiter-Glo luminescence, 48 h; viability: hits give low values, concentration not given here; further: nearly all actives have a fitted effect of over 35% in size; further: potency means the concentration at half of the fitted maximal effect;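 on viability: plate controls were DMSO treated cells for no effect and wells without cells for full effect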
Summary of the method: (§1)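 500 cells/well; 11-pt dose curve; 48 h, standard incubator; CellTiter-Glo luminescence after 15 min RT; DMSO/empty-well normalization; AUC plus Z-AUC (mean-centered within each line).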

[5] = BET inhibitor-based combinations targeting novel dependencies in MECOM-rearranged (r) AML: HNT-34 cell line (AID 2202234); further: potency means the concentration at half of the fitted maximal effect; nearly all actives have a fitted effect of over 35% in size
Summary of the method: (§2)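 Cells were plated at 500 per well and exposed to each drug across an 11-point dose range for 48 hr at standard incubator conditions. Viability was read by CellTiter-Glo luminescence, and activity was expressed as AUC and per-cell-line Z-transformed AUC.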

[6] = BET inhibitor-based combinations targeting novel dependencies in MECOM-rearranged (r) AML: AML-191 cell line (AID 2202236; further: potency means the concentration at half of the fitted maximal effect; nearly all actives have a fitted effect of over 35% in size)
Summary of the method: as §1

[7] = BET inhibitor-based combinations targeting novel dependencies in MECOM-rearranged (r) AML: AML-194 cell line (AID 2202237; further: nearly all actives have a fitted effect of over 40% in size; further: potency means the concentration at half of the fitted maximal effect)
Summary of the method: as §1

[8] = BET inhibitor-based combinations targeting novel dependencies in MECOM-rearranged (r) AML: OCI-AML3 cell line (AID 2202232); details: Potency: OCI-AML3 viability; further: potency means the concentration at half of the fitted maximal effect; nearly all actives have a fitted effect of over 35% in size
Summary of the method: as §1

[9] = BET inhibitor-based combinations targeting novel dependencies in MECOM-rearranged (r) AML: MV-4-11 cell line (AID 2202233); further: potency means the concentration at half of the fitted maximal effect; nearly all actives have a fitted effect of over 45% in size
Summary of the method: as §2

[10] = BET inhibitor-based combinations targeting novel dependencies in MECOM-rearranged (r) AML: UCSD-AML1 cell line (AID 2202235); further: nearly all actives have a fitted effect of over 40% in size; further: potency means the concentration at half of the fitted maximal effect
Summary of the method: as §2

Cn1ncc(Cl)c1-c1cc(C(=O)N[C@H](CN)Cc2cccc(F)c2)sc1Cl
active: Potency [1] 30.1 µM | Potency [4] 9.34 µM | Potency [5] 16.6 µM | Potency [6] 16.6 µM | Potency [7] 18.6 µM
inactive: Potency [2] | Potency [3]

CCCCCN(CCC12CC3CC(CC(C3)C1)C2)C(=O)NCCCc1ccncc1
inactive: Potency [2] | Potency [3]
active: Potency [1] 23.9 µM | Potency [8] 18.6 µM | Potency [9] 13.2 µM | Potency [5] 16.6 µM | Potency [10] 14.8 µM | Potency [6] 20.9 µM | Potency [7] 18.6 µM

NC(=O)c1c(OCc2c(F)cc(Br)cc2F)nsc1NC(=O)NCCCCN1CCCC1
active: Potency [8] 20.9 µM | Potency [9] 20.9 µM | Potency [5] 23.5 µM | Potency [6] 26.3 µM | Potency [7] 26.3 µM
inactive: activation [1] 9.77% | Potency [2] | Potency [3]

N#CC1(c2cccc(C(=O)Nc3cc(Oc4ccc5nc(NC(=O)C6CC6)sc5n4)ccc3F)c2Cl)CC1
inactive: activation [1] 23.6% | Potency [2] | Potency [3] | viability [4] 82.7% | Potency [10] | Potency [7]

Cc1csc(-c2nnc(Nc3ccc(Oc4ncccc4-c4ccnc(N)n4)cc3)c3ccccc23)c1
active: Potency [8] 1.86 µM | Potency [10] 0.296 µM
inactive: activation [1] 19.6% | Potency [2] | Potency [3]

Cc1cc(C(=O)Nc2cc(Oc3ccc4nc(NC(=O)C5CC5)cn4n3)ccc2C)n(C)n1
inactive: Potency [2] | Potency [3]
active: Potency [1] 16.9 µM | Potency [9] 14.8 µM | Potency [5] 1.32 µM | Potency [10] 9.34 µM | Potency [6] 6.61 µM | Potency [7] 9.34 µM
